From paper PMC7862700, “An all-to-all approach to the identification of sequence-specific readers for epigenetic DNA modifications on cytosine”

Experiments:
Experiment in all cases: DAPPL (digital affinity profiling via proximity ligation, sequencing); 10 mM Tris-HCl pH 7.5, 50 mM NaCl, 1 mM DTT, 4% glycerol, room temperature, 30 min; GST-TFs on glutathione beads, 16-mer random dsDNA library, 0.1% formaldehyde crosslink after washing; high values mean tight binding
Settings in all cases: protein: recombinant; tags: N-terminal GST; dsDNA, one strand shown
GABPA = target: T1, GABPA (Homo sapiens, UniProt Q06546 1-454)
T1 sequence: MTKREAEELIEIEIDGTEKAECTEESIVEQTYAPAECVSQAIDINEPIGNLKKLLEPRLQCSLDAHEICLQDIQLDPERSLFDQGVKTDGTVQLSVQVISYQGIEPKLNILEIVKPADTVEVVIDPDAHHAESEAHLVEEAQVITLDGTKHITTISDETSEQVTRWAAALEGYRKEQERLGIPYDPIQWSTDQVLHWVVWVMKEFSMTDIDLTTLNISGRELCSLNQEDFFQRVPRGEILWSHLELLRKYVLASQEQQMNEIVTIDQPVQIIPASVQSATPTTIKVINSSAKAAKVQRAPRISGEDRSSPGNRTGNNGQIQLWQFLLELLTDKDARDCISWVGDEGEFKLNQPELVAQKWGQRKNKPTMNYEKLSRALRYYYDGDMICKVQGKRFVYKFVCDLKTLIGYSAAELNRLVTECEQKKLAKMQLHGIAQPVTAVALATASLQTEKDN
Summary of the method: (§1)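 The binding signal reported is, for every hexamer, its read frequency for a factor over its read frequency for the tag-only sample. Reads came from pools of yeast-expressed, GST-fused human transcription factors on glutathione beads, barcoded with DNA and mixed with that sample, which were incubated with 200 nmole of a random double-stranded 16-mer DNA library in Tris/NaCl/DTT/glycerol buffer at room temperature for 30 min. After washing, the pools were crosslinked with 0.1% formaldehyde, proximity-ligated with BsaI/T4 ligase for 1 h at 37 °C, PCR-amplified and sequenced on an Illumina NextSeq500.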

ERG = target: T2, ERG (Homo sapiens, UniProt P11308 1-479)
T2 sequence: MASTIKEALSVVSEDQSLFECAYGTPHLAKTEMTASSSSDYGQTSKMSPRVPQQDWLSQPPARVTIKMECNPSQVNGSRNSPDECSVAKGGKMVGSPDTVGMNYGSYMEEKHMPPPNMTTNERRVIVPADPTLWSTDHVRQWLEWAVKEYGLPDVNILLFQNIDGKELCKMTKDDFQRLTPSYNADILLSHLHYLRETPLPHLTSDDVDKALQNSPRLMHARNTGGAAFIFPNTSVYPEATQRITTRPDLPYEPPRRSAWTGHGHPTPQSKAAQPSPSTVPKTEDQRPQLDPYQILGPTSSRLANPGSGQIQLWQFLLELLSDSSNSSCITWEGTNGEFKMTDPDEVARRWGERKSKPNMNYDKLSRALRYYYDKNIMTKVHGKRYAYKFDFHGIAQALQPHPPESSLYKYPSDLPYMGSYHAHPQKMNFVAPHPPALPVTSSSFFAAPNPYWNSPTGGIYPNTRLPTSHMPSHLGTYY
Summary of the method: as §1

EHF = target: T3, EHF (Homo sapiens, UniProt Q9NZC4 1-300)
T3 sequence: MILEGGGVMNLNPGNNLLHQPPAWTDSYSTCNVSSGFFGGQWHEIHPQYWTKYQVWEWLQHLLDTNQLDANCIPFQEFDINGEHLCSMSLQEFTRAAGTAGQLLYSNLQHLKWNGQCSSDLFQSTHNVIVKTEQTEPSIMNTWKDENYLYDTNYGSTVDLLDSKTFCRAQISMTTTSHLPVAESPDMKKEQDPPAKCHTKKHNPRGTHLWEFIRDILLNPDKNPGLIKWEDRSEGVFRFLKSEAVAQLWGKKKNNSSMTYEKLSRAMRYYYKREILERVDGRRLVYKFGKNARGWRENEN
Summary of the method: as §1

SPIB = SPIB (Homo sapiens, UniProt Q01892 1-262)
Chain of SPIB (Q01892 whole entry): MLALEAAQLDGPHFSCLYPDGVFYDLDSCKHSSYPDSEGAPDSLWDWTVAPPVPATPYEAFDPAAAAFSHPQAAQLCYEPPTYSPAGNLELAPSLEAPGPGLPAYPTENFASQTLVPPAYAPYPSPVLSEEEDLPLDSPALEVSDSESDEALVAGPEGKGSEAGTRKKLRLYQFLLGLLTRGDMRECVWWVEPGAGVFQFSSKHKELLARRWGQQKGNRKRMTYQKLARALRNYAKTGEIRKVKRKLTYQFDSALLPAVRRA
Summary of the method: as §1

ETV5 = ETV5 (Homo sapiens, UniProt P41161 1-510)
Chain of ETV5 (P41161 whole entry): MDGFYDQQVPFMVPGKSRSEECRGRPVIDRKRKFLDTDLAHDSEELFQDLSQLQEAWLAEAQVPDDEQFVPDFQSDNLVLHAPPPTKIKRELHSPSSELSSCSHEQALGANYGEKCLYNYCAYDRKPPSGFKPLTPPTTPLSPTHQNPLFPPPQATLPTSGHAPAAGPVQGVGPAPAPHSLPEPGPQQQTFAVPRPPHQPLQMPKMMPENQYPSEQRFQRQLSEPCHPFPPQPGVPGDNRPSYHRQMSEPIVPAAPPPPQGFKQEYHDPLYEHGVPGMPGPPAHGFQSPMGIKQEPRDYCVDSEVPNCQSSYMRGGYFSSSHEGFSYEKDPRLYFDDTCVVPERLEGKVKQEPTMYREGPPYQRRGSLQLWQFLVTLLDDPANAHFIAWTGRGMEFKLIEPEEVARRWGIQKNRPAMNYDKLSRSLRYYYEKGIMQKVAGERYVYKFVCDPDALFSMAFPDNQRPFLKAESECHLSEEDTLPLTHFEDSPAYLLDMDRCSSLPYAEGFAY
Summary of the method: as §1

ELF4 = ELF4 (Homo sapiens, UniProt Q99607 1-663)
Chain of ELF4 (Q99607 whole entry): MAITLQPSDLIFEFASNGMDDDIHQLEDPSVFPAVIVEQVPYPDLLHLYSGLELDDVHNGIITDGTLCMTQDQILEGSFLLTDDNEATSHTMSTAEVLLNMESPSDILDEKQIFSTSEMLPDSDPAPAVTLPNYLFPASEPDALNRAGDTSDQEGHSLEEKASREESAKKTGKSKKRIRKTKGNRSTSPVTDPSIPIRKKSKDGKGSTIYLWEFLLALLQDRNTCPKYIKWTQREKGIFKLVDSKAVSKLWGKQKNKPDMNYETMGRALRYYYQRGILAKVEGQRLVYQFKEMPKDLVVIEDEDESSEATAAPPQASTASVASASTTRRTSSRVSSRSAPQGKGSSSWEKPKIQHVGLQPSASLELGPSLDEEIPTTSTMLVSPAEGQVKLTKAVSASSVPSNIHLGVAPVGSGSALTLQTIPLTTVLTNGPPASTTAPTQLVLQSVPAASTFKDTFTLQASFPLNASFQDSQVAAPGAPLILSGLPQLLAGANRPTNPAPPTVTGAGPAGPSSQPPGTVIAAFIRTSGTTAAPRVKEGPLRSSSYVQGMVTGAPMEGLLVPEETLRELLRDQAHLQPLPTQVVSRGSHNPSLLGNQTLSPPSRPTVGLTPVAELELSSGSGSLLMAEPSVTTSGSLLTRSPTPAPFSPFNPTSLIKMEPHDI
Summary of the method: as §1

ETV3L = target: T4, ETV3L (Homo sapiens, UniProt Q6ZN32 1-361)
T4 sequence: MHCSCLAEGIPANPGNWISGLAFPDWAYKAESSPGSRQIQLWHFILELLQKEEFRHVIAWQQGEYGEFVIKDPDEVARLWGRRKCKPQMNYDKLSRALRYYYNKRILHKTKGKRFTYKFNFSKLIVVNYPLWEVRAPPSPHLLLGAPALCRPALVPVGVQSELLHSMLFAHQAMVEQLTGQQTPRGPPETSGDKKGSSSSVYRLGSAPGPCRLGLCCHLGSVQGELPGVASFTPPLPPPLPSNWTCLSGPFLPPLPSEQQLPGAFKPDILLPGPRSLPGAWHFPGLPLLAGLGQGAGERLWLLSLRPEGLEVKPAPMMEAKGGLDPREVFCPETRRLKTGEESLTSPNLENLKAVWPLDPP
Summary of the method: as §1

ETS2 = target: T5, ETS2 (Homo sapiens, UniProt P15036 1-469)
T5 sequence: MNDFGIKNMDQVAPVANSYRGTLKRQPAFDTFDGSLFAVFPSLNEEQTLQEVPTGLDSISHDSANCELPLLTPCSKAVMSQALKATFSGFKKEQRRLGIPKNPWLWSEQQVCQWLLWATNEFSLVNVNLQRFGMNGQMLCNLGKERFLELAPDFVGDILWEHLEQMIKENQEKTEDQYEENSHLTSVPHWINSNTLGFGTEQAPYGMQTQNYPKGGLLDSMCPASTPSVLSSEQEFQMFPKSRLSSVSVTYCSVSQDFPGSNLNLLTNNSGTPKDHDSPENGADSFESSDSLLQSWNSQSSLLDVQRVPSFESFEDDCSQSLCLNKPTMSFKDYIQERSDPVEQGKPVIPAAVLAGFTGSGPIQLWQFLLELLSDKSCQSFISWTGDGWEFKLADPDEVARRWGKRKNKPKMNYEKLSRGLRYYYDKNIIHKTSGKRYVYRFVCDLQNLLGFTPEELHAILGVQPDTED
Summary of the method: as §1

ETV7 = target: T6, ETV7 (Homo sapiens, UniProt Q9Y603 1-341)
T6 sequence: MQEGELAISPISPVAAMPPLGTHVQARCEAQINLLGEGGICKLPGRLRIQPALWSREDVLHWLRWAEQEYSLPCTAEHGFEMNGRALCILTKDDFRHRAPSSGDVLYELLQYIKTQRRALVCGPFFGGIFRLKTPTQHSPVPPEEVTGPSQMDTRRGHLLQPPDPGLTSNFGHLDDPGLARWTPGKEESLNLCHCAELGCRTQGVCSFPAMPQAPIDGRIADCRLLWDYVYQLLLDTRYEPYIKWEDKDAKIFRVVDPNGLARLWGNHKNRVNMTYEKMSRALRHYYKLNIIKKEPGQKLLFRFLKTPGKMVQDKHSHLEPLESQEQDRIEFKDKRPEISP
Summary of the method: as §1

ETV3 = target: T7, ETV3 (Homo sapiens, UniProt P41162-2 1-143)
T7 sequence: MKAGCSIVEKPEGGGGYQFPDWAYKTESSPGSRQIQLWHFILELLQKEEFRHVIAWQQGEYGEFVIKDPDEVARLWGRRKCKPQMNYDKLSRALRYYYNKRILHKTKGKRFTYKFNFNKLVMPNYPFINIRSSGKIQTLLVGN
Summary of the method: as §1

ELK1 = target: T8, ELK1 (Homo sapiens, UniProt P19419 1-428)
T8 sequence: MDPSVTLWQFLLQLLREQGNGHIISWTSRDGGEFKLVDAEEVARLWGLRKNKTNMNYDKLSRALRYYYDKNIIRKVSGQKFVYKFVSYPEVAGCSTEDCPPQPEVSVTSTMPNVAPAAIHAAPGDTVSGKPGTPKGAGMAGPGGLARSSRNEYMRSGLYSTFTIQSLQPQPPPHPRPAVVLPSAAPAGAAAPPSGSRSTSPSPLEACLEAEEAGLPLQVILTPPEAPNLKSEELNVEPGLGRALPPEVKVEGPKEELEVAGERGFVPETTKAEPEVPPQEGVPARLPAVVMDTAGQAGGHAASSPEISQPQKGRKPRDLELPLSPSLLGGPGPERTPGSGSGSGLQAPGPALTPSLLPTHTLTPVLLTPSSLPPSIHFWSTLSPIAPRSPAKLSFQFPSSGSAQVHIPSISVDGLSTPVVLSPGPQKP
Summary of the method: as §1

ELF1 = ELF1 (Homo sapiens, UniProt P32519 1-619)
Chain of ELF1 (P32519 whole entry): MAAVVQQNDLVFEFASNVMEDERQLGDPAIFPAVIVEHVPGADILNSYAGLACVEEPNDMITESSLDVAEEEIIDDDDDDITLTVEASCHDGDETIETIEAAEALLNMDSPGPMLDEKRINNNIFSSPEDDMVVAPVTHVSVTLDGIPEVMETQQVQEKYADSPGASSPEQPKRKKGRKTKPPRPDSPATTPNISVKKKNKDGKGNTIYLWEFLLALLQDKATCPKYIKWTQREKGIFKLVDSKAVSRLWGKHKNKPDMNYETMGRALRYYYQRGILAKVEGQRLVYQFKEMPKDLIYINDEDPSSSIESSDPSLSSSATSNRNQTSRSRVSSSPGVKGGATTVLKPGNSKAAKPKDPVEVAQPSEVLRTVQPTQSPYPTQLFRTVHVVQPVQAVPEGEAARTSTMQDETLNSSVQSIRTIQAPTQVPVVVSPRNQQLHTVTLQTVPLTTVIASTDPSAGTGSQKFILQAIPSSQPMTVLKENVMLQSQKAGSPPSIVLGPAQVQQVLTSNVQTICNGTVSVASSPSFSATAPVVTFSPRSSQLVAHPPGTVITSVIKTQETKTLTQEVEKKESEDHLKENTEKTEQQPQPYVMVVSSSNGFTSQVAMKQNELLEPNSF
Summary of the method: as §1

FEV = target: T9, FEV (Homo sapiens, UniProt Q99581 1-238)
T9 sequence: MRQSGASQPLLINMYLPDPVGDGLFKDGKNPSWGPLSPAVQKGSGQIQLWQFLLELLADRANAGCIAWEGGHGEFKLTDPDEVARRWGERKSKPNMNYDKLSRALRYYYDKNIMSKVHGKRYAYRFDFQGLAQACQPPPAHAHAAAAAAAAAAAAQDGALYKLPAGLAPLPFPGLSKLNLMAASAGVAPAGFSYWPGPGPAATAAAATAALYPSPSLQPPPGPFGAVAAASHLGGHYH
Summary of the method: as §1

ELK4 = target: T10, ELK4 (Homo sapiens, UniProt P28324-2 1-405)
T10 sequence: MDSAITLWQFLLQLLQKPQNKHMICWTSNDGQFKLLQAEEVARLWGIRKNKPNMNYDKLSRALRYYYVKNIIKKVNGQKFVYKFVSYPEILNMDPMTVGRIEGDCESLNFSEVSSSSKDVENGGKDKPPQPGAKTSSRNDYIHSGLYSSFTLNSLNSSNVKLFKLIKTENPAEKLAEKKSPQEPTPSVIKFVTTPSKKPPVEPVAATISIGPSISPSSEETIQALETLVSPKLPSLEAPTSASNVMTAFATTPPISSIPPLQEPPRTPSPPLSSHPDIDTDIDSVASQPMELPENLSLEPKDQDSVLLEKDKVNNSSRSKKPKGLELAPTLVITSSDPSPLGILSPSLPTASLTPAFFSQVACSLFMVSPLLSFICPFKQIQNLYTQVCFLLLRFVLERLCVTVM
Summary of the method: as §1

ETV1 = ETV1 (Homo sapiens, UniProt P50549 1-477)
Chain of ETV1 (P50549 whole entry): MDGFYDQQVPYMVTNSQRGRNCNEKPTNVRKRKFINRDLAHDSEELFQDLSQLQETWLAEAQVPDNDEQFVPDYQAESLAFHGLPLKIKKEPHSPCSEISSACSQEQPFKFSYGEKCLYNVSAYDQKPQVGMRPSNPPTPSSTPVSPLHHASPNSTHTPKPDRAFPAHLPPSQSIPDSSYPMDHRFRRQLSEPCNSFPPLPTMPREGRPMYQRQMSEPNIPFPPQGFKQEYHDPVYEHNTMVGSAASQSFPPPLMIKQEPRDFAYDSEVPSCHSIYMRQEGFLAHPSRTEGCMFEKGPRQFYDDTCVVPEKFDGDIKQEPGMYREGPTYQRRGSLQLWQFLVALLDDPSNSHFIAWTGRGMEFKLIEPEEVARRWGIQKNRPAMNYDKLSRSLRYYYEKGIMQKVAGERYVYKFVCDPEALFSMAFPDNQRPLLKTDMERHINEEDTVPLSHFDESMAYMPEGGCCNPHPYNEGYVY
Summary of the method: as §1

ERF = target: T11, ERF (Homo sapiens, UniProt P50548 1-548)
T11 sequence: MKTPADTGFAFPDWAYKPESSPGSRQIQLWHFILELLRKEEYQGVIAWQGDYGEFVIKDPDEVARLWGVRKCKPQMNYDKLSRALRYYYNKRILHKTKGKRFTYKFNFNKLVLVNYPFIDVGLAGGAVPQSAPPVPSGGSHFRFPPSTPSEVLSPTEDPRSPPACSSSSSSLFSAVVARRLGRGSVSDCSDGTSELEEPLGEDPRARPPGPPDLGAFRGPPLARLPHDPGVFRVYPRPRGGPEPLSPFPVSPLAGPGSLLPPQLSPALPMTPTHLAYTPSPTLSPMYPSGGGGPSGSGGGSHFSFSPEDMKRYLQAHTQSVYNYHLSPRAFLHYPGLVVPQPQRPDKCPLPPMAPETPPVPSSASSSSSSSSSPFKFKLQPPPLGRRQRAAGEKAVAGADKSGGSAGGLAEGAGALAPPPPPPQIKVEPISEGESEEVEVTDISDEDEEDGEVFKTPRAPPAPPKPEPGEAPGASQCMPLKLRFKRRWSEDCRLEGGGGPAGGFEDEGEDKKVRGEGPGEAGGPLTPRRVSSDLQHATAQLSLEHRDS
Summary of the method: as §1

SPDEF = target: T12, SPDEF (Homo sapiens, UniProt O95238 1-335)
T12 sequence: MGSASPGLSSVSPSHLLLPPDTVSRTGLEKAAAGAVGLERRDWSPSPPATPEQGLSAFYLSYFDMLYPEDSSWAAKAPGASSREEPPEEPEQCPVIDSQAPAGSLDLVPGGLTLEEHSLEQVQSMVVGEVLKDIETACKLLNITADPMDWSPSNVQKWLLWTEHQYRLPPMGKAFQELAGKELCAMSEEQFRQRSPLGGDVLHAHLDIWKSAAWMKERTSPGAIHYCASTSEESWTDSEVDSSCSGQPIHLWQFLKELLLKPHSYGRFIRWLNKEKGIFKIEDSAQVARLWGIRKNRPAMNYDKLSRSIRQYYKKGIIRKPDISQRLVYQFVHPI
Summary of the method: as §1

ETV6 = ETV6 (Homo sapiens, UniProt P41212 1-452)
Chain of ETV6 (P41212 whole entry): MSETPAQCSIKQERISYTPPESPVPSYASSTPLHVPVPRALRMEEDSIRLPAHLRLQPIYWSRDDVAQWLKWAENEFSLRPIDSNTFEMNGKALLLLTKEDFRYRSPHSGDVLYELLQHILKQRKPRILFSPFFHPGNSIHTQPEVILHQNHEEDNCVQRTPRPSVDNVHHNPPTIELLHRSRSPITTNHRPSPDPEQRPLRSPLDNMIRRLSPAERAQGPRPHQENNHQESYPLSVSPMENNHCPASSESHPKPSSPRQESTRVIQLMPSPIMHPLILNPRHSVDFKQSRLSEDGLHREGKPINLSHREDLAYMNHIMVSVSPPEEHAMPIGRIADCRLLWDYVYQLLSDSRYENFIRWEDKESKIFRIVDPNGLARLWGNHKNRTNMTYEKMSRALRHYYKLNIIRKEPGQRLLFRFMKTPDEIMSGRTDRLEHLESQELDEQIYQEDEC
Summary of the method: as §1

Row | Sequence | binding signal (GABPA) | binding signal (ERG) | binding signal (EHF) | binding signal (SPIB) | binding signal (ETV5) | binding signal (ELF4) | binding signal (ETV3L) | binding signal (ETS2) | binding signal (ETV7) | binding signal (ETV3) | binding signal (ELK1) | binding signal (ELF1) | binding signal (FEV) | binding signal (ELK4) | binding signal (ETV1) | binding signal (ERF) | binding signal (SPDEF) | binding signal (ETV6)
1 | CGGCTG | 1.03 fold enrichment (6-mer frequency, TF over GST control) | 1.04 fold enrichment (6-mer frequency, TF over GST control) | 1.05 fold enrichment (6-mer frequency, TF over GST control) | 1.03 fold enrichment (6-mer frequency, TF over GST control) | 1.01 fold enrichment (6-mer frequency, TF over GST control) | 1.12 fold enrichment (6-mer frequency, TF over GST control) | 1.02 fold enrichment (6-mer frequency, TF over GST control) | 1.07 fold enrichment (6-mer frequency, TF over GST control) | 1.1 fold enrichment (6-mer frequency, TF over GST control) | 1.01 fold enrichment (6-mer frequency, TF over GST control) |  |  |  |  |  |  |  | 
2 | TGTTGT |  | 1.08 fold enrichment (6-mer frequency, TF over GST control) | 1.09 fold enrichment (6-mer frequency, TF over GST control) | 1.12 fold enrichment (6-mer frequency, TF over GST control) | 1.08 fold enrichment (6-mer frequency, TF over GST control) | 1.11 fold enrichment (6-mer frequency, TF over GST control) | 1.15 fold enrichment (6-mer frequency, TF over GST control) | 1.05 fold enrichment (6-mer frequency, TF over GST control) | 1.14 fold enrichment (6-mer frequency, TF over GST control) | 1.14 fold enrichment (6-mer frequency, TF over GST control) | 1.15 fold enrichment (6-mer frequency, TF over GST control) | 1.13 fold enrichment (6-mer frequency, TF over GST control) | 1.11 fold enrichment (6-mer frequency, TF over GST control) | 1.24 fold enrichment (6-mer frequency, TF over GST control) | 1.2 fold enrichment (6-mer frequency, TF over GST control) | 1.02 fold enrichment (6-mer frequency, TF over GST control) | 1.21 fold enrichment (6-mer frequency, TF over GST control) | 1.11 fold enrichment (6-mer frequency, TF over GST control)
